Screens from PubChem.
This is one part of a sample in which hits are shown more often than they occur.
Dicer inh = inhibitors of human Dicer processing of pre-microRNA; Q9UPY3; z-score at 25 µM; AID 1347074; 47,000 tested, 6% active; cat-ELCCA pre-miR-21 Dicer processing, chemiluminescence; active compounds read high; in the data active = z-score above about 3, passing the limit was not always enough;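 note: plate controls were vehicle for no effect and no enzyme for full effect; higher signal means more uncleaved substrate so more Dicer inhibition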
Target sequence (Q9UPY3 whole entry, looked up): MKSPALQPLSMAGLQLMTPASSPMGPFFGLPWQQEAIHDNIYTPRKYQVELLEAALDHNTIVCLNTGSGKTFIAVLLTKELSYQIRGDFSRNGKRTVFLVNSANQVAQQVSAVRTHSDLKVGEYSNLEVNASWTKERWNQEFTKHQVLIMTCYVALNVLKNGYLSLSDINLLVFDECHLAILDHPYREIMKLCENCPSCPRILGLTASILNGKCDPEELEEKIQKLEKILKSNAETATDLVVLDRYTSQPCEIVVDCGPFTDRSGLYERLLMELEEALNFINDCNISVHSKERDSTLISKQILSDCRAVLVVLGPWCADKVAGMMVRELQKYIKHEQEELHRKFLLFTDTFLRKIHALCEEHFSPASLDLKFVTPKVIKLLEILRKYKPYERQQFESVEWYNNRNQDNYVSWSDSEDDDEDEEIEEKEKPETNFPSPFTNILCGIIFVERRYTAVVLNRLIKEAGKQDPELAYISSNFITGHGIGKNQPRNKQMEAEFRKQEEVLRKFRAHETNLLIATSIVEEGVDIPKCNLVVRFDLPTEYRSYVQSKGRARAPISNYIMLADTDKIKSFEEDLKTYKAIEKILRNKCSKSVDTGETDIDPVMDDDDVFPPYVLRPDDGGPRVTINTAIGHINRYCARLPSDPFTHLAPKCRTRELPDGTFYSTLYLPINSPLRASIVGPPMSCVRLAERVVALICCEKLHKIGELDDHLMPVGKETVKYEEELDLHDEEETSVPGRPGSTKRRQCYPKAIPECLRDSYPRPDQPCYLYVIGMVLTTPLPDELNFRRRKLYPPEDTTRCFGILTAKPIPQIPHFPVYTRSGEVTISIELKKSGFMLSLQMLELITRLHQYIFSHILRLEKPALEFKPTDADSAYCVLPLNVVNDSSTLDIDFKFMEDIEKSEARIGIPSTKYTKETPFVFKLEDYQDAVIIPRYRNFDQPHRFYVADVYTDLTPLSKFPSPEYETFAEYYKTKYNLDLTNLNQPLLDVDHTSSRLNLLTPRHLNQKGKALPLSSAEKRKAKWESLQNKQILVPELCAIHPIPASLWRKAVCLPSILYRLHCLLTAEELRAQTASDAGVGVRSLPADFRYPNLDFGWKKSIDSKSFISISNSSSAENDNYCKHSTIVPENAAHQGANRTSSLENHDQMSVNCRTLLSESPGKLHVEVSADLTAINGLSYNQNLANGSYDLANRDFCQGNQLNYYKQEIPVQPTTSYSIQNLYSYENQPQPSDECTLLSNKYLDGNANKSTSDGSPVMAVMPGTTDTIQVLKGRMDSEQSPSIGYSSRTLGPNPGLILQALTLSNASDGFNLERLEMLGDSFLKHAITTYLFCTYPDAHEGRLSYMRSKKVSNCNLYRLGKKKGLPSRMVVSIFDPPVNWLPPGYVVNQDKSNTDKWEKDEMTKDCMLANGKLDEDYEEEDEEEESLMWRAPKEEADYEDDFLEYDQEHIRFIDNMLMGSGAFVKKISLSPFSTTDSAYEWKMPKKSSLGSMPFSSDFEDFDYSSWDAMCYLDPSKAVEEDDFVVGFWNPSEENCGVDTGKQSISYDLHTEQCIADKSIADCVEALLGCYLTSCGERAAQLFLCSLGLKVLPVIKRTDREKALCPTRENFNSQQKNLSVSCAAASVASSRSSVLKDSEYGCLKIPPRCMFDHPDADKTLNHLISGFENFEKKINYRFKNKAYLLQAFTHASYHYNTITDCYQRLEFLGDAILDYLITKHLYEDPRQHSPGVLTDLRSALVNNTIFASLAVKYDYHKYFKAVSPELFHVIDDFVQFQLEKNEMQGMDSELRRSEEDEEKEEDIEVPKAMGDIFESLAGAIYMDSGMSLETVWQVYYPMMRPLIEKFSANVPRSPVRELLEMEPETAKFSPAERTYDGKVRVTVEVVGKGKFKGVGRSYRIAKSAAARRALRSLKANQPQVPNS
Starred values were filed as active, the others as inactive.

SMILES | Dicer inh
Cc1ccc(C(=O)c2ccccc2C(=O)O)cc1C | 0.06
CC(=O)/C(C=Nc1noc(C)c1Br)=C(\C)O | 2.6
O=c1c(-c2ccccc2)c(O)cc(-c2ccc(F)cc2)n1-c1ccccc1 | -1.4
Cc1ccc2c(c1)-c1cc(C)nn1C(c1sccc1C)N2 (centres undefined) | 0.99
Cn1c(=O)c2c(nc(Oc3ccc(F)cc3Cl)n2C)n(C)c1=O | 2.9
CSc1nc(C)nc(Nc2ccc(Cl)cc2Cl)c1C#N | -0.83
Cc1cccc(C)c1NC(=O)c1snnc1C | 0.06
C/C(=N\Nc1c(Cl)cc(Cl)cc1Cl)c1oc(C)nc1C | 3.2*
CCCc1c(NC(=O)Nc2ccc(F)cc2)cnn1-c1ccccc1 | -1.5
CC1CCc2c(sc3nnn(CC(=O)Nc4ccc(Cl)cc4)c(=O)c23)C1 (centres undefined) | 3.6*
OCC1(CO)CSC(Nc2cc(Cl)cc(Cl)c2)=N1 | 0.54
COc1ccccc1C1Nc2ccc(C)cc2-c2cc(C)nn21 (centres undefined) | 3.5*
CCCCC(CC)CNC(=O)C1C2C=CC(O2)C1C(=O)O (centres undefined) | -0.18
CN(C)C=NC(=S)c1sccc1CSc1ccc(Cl)cc1 | -0.86
CCCS(=O)(=O)N1CCN(Cc2ccco2)CC1 | 2
CN(C)c1ccc(C(=O)CC2(O)C(=O)N(Cc3ccc(Cl)cc3)c3ccccc32)cc1 (centres undefined) | -1.7
Cn1c(-c2cccc(Br)c2)cnc1NCc1ccccc1 | 3.8*
CCOC(=O)c1ccc(NC(=S)NC(C)(C)CO)cc1 | -1.5
CCOc1cccc(=O)c2c(C)[nH]c(C)c12 | 1.8
Cc1ccc(Sc2ncccc2-n2cccc2)cc1 | -2
COc1cccc(-c2nn(-c3ncc(C(F)(F)F)cc3Cl)c(=O)o2)c1 | -1.5
N#Cc1cc2c(nc1SCC(=O)Nc1ccc(S(N)(=O)=O)cc1)CCCCC2 | 1.7
Cc1cc(C)c(C(=O)CC(=O)c2ccccc2Cl)c(O)c1 | 1.4
O=C(CSc1nnc(-c2ccco2)n1-c1ccc(OCc2ccccc2)cc1)c1ccccc1 | -0.72
Cc1ccc(/C(O)=C2\C(=O)C(=O)N(CCN3CCOCC3)C2c2cccnc2)cc1 (centres undefined) | 0.8
SMILES | Dicer inh
CC(C)(C)C(=O)NCCNC(=O)c1nonc1N | 0.96
O=c1c(-c2ccccc2)c(O)c2cccc3c4ccccc4n1c23 | -1.6
CCOc1cc(-c2cc(O)c3c(C)oc(C)c3c(=O)c2)ccc1O | 0.83
CCCN1C(=O)C2(/C(=C(/O)c3ccc(OC)cc3)C(=O)C(=O)N2CCCOC)c2ccccc21 (centres undefined) | 3.1*
O=C(NC(OCc1ccc(F)cc1)(C(F)(F)F)C(F)(F)F)c1ccccc1 | 0.7
O=C1N/C(=N/N=C\c2[nH]ncc2Br)SC1c1ccccc1 (centres undefined) | 3.4*
CSc1nsc(SC)c1NC(=O)Nc1ccccc1C | 2.3
Cc1n(CC(=O)c2ccc(F)cc2)c2ccccc2[n+]1C | 4.8*
CSc1nnc(Nc2ccc(Cl)cc2Cl)s1 | 3.9*
Oc1ccccc1/C=N/NC(=S)NCCc1ccccc1 | 12
COC(=O)Cc1cc(=O)n(-c2nc3ccccc3[nH]2)[nH]1 | 4.6*
N#Cc1c(Cl)cccc1Oc1ccc(S(=O)(=O)Nc2ccccc2C(=O)NCC2CC2)cc1 | 0.88
Cc1csc2sc(-c3ccnc(SCC(=O)c4ccc(Cl)cc4Cl)n3)c(C)c12 | -0.77
CC(C)(C)C(=O)Oc1ccc2c(=O)c(Oc3ccccc3Br)coc2c1 | -0.06
Cc1cc(Oc2ccc(Cl)c(C)c2)c2ccccc2n1 | -0.82
CN(C)/C=C/C=c1/c(=O)c2cccc3cccc1c32 | 3.7*
O=C1CC(N2CCC(O)CC2)C(=O)N1c1ccc(Br)cc1 (centres undefined) | 0.36
CN(C)c1ccc(/C=C/C2=Nc3ccccc3NC(C)(C)C2)cc1 | 0.03
NC1=NC(c2ccccc2O)n2c(nc3ccccc32)N1 (centres undefined) | 3.6*
O=C(Nc1cccnc1)C1CC(c2cccc(Br)c2)=NO1 (centres undefined) | 12
C=C(C)CC1C(=O)N(C(=O)c2c(Cl)cccc2Cl)N=C1C (centres undefined) | 3.4*
CS/C(NCC1CC1)=C(/C#N)C(=O)c1ccc(Cl)cc1 | -1.9
CC(C)=NNC(=O)Nc1c(-c2c(Cl)cccc2Cl)noc1C | -0.58
O=c1c(Cc2ccccc2)c(O)c2cccc3c4ccccc4n1c23 | -1.5
COc1cccc(N2CCn3c2nc2c3c(=O)n(CC(=O)O)c(=O)n2C)c1 | 1.5
SMILES | Dicer inh
CC(C)N1CCN(c2ccc(OC[C@H]3CO[C@](Cn4cncn4)(c4ccc(Cl)cc4Cl)O3)cc2)CC1 | 5.1
O=C(O)c1ccc(-c2cn3cccnc3n2)cc1 | -1.6
O=C(c1cnc2cc(-c3ccccc3)nn2c1)c1cc(Cl)ccc1O | -1.7
O=S(=O)(NCc1cc(F)cc2c1OCOC2)c1ccc(-c2ccccn2)s1 | -5.1
COc1ccc2c(c1)-c1c(sn(-c3ccccc3OC)c1=S)C(C)(C)N2 | 6.6*
CC(C)c1ccc(N2C(=O)/C(=C/N(C)C)SC2=S)cc1 | 0.36
C/C(=C\C(=O)Nc1ccc(F)cc1)Nc1ccc(F)cc1 | -0.53
Cc1nnc(SCC(=O)Nc2sc3c(c2C#N)CCCC3)s1 | 3.4*
CCOC(=O)c1ccc(NC(=S)N/N=C/c2ccccc2Cl)cc1 | 9.9
COC(=O)c1ccccc1N1CC(C(=O)O)CC1=O (centres undefined) | 2.3
O=C(CN1C(=O)c2cccc3cccc1c23)NCC1CCCO1 (centres undefined) | 0.2
O=C(O)Cn1c2ccccc2c2nc3ccccc3nc21 | -1.6
Cc1cc(NC(=O)CSc2nnc3c4ccccc4n(C)c3n2)no1 | 2.5
Cc1cc(Cl)cc2c1C(=O)/C(=C\c1ccccc1O)S2 | 5*
CC(=O)Oc1cccc2c1C(=O)c1c(OC(C)=O)cc(C(=O)O)cc1C2=O | -0.63
O=C(O)c1ccc2nc3ccsc3c(=O)n2c1 | -0.49
Cc1ccc(-c2cc3ncc(C(=O)c4cc(Cl)ccc4O)cn3n2)cc1 | 1.6
COc1ccc(N2C(=O)CC(Sc3nccc(C)n3)C2=O)cc1 (centres undefined) | 0.91
CC(Sc1nc2c(c(=O)n(C)c(=O)n2C)n1Cc1cc2c(cc1Cl)OCO2)C(=O)O (centres undefined) | 1.3
CCOC(=O)c1c(NC(=O)CC2Sc3ccccc3NC2=O)sc(C)c1C (centres undefined) | 0.25
CC1CCc2c(sc3nnn(CC(=O)OC(C)C)c(=O)c23)C1 (centres undefined) | 1.4
COc1cc2c(cc1OC)C(C)N(S(=O)(=O)c1cn(C)c(C)n1)CC2 (centres undefined) | 2
O=C1CNC(=S)N1Cc1ccccc1 | -0.19
CCn1c(NCc2ccncc2)nc2ccccc21 | 2
Cc1onc(-c2c(Cl)cccc2Cl)c1NC(=O)O/N=C/c1ccc(Cl)c(Cl)c1 | -1
O=C(Cn1nnc2sc3c(c2c1=O)CCCC3)Nc1ccc(F)c(Cl)c1 | 3.6*
CC(C)OC(=O)CSc1nc2ccccc2[nH]1 | -0.48
CC(=O)Nc1ccc2nc(NC(C)=O)sc2c1 | 3.2*
CCc1ccccc1CSc1n[nH]c(=O)n1Cc1ccco1 | -1.6
